Here are results for 39 compounds from PubChem BioAssay (NCI).

About 83,000 compounds went through this panel and 20% of them were active in at least one assay; those are over-represented in the sample as a whole.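 Negative percent growth values reflect cell death: -40 means 40% of the cells present at the start died, and -100 means all died.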 The source made the active and inactive calls. How the source made its calls: active means growth percent below 10; inactive means the rest.

The first assay has as its system MDA-MB-231 breast. Briefly: NCI-60 one-dose screen, 48 h (100 = growth as untreated, 0 = no growth, -100 = all killed). The following applies: 10 µM unless noted.
As for `CCCSC1=NC2C(N(CC)C(=O)N2CC)N1/N=C/C=C/c1ccccc1[N+](=O)[O-]` (stereo not drawn), the growth was 22.6% (inactive).

As for `COC(=O)C1=Nc2ccc(F)cc2/C1=C/c1sc(=S)[nH]c1O`, the growth is 16.8% (inactive).

In the case of `O=C1c2cc(Br)ccc2Oc2cc([N+](=O)[O-])ccc2N1c1ccc(I)cc1F`, the growth is 101% (inactive).

As for `COc1cccc(-c2nn(C)c3sc(C(=O)NCCN4CCN(c5ccccc5F)CC4)cc23)c1`, the growth is 30.8% (inactive).

`O=S(=O)(c1ccccc1)n1cc2c(c1-c1ccccc1)CCc1sc(Nc3ccccc3)nc1-2`: the growth was 79.4% (inactive).

Take `CN1CCN(Cc2ccc(NC(=O)c3cncc(C#Cc4nc(N)nc5[nH]ncc45)c3)cc2C(F)(F)F)CC1`: the growth was 100% (inactive).

For the compound `Clc1ccc(-c2nnc(COc3ccc(C4=NNC(c5ccco5)C4)cc3)o2)cc1` (stereo not drawn), the growth is 82.7% (inactive).

With `CC(=O)c1ccc(Cc2ccc(C(C)=O)s2)s1`, the growth is 99.8% (inactive).

`CCOC(=O)c1cnc2ccc(Cl)cc2c1NCCCN(C)C`: the growth was 15.8% (inactive).

In the case of `CCN1C(=O)N(CC)C2C1NN=c1s/c(=C3\C(=O)N(CC(C)(C)C)c4ccccc43)c(=O)n12` (stereo not drawn), the growth was 26% (inactive).

As for `CC(=O)c1ccc2oc(=O)n(Cc3ccc(C#N)cc3)c(=O)c2c1`, the growth was 107% (inactive).

Take `O=C1/C(=C/c2cccc(O)c2)COc2ccc(O)cc21`: the growth was 103% (inactive).

As for `O=C(Nc1nc2c(s1)CCc1c-2c(Br)n(Cc2ccccc2)c1Br)c1ccccc1`, the growth is 36.6% (inactive).

As to `Nc1n[nH]c2ccc([C@@H]3Nc4ccc5[nH]ncc5c4[C@H]4[C@H]5CCC(C5)[C@H]43)cc12`, the growth was 11.8% (inactive).

Regarding `CN(C)c1ccc(/C=C/c2ccnc3c(O)cccc23)cc1`, the growth was 36.5% (inactive).

As for `CCOC(=O)c1cc2c(n1Cc1cccc(OC)c1)-c1oncc1CCC2`, the growth was 53.9% (inactive).

As to `Cn1nc(C(C)(C)C)cc1NC(=O)Cc1ccc(/C=C2\C(=O)Nc3ccccc32)cc1`, the growth is 66.4% (inactive).

Consider `Cc1c(C(=O)OCCO)cc(-c2ccc(Cl)cc2)n1-c1ccc(Cl)cc1Cl`, for which the growth was 74.2% (inactive).

For `CCC1=C[C@]2(C3CC(=O)N(c4ccccc4)C3=O)CC(C(C)(C)C)C[C@@H]2[C@@H]2C(=O)N(c3ccccc3)C(=O)[C@H]12` (stereo partly drawn), the growth was 81.4% (inactive).

As for `Nc1ccc(-c2nn3c(CCC(=O)c4nc5ncccc5[nH]4)nnc3s2)c(O)c1`, the growth is 71.2% (inactive).

For the compound `CCCCCCc1cc2cc(-c3nc4ccccc4[nH]3)c(=Nc3ccccc3C)oc2cc1O`, the growth is 41.6% (inactive).

Turning to `COc1ccc(OC)c(N(CCN2C(=O)c3ccccc3C2=O)C(=O)CCl)c1`, the growth was 69.7% (inactive).

Regarding `COc1ccc(C)c2sc(N(Cc3cccnc3)C(=O)c3ccc(C#N)cc3)nc12`, the growth is -4% (active).

Take `O=C(/C=C/c1ccccn1)c1ccc(OCc2nnc(-c3ccc(Cl)cc3)o2)cc1`: the growth was 33.4% (inactive).

Consider `COc1ccc(C2C3=C(COC3=O)N(CCO)c3cc4c(cc32)CCC4)cc1` (stereo not drawn), for which the growth was 70.9% (inactive).

Turning to `CN(C)/C=C1\SC(=Nc2ccc(Cl)cc2)NC1=O`, the growth was 92.7% (inactive).

As to `c1ccc(CNc2nc(Nc3ccccc3)nc3ccccc23)cc1`, the growth was 66.8% (inactive).

Consider `COc1ccc2c(c1)C=C1CSCC3=Cc4cc(OC)ccc4OC13O2`, for which the growth was 16.4% (inactive).

With `COc1ccc(C(O)(CCC(C)C)C(CN2CCOCC2)c2ccc(Cl)cc2)cc1` (stereo not drawn), the growth is 68.5% (inactive).

With `COC(=O)[C@H]1CCCN1C(=O)[C@H]1CCCN1C(=O)[C@H](Cc1c[nH]c2ccccc12)NC(=S)Nc1cc(C(F)(F)F)cc(C(F)(F)F)c1`, the growth was -38.5% (active).

For the compound `CCn1c(Cc2ccccc2Nc2c(Cl)cccc2Cl)nnc1SCC(=O)NN1C(=O)/C(=C/c2cccc(OC)c2OC)SC1=S`, the growth is 102% (inactive).

`CCCC(c1nnnn1C1CCCCC1)N1CCN(C(=O)c2ccco2)CC1` (stereo not drawn): the growth is 63.9% (inactive).

`C1=CC2(C=C1)OC21CCC2(C=CC3(C2)OC3C2CCCCC2)CC1` (stereo not drawn): the growth was 108% (inactive).

For the compound `O=C(NC1CCN(Cc2ccccc2)CC1)c1cc(C(=O)NC2CCN(Cc3ccccc3)CC2)cc(C(=O)NC2CCN(Cc3ccccc3)CC2)c1`, the growth is 90.3% (inactive).

On to `COc1cc(-c2c3c(c(Br)n2Cc2ccccc2)-c2nc(N)sc2CC3)cc(OC)c1OC`, for which the growth was 68.6% (inactive).

Consider `NC(CCc1nc2ccccc2c(=O)[nH]1)C(=O)O` (stereo not drawn), for which the growth is 103% (inactive).

For `Nc1no[n+]([O-])c1-c1nnc2c(n1)-c1ccccc1C2=O`, the growth was 67.8% (inactive).

For `CCOc1ccc(-c2nonc2NC(=O)c2cccc(C)c2)cc1OCC`, the growth is 76.5% (inactive).

`Cc1ccc(OCCCCCCNCCO)c(C)c1`: the growth was 18% (inactive).

The next assay concerns RXF 393 renal. The assay is described as above. The conditions noted are these: 10 µM unless noted.
Take `CCCSC1=NC2C(N(CC)C(=O)N2CC)N1/N=C/C=C/c1ccccc1[N+](=O)[O-]` (stereo not drawn): the growth is 0.465% (active).

Consider `COC(=O)C1=Nc2ccc(F)cc2/C1=C/c1sc(=S)[nH]c1O`, for which the growth is 30.4% (inactive).

For the compound `O=C1c2cc(Br)ccc2Oc2cc([N+](=O)[O-])ccc2N1c1ccc(I)cc1F`, the growth was 94.5% (inactive).

As for `COc1cccc(-c2nn(C)c3sc(C(=O)NCCN4CCN(c5ccccc5F)CC4)cc23)c1`, the growth was 41.3% (inactive).

In the case of `O=S(=O)(c1ccccc1)n1cc2c(c1-c1ccccc1)CCc1sc(Nc3ccccc3)nc1-2`, the growth was 87% (inactive).

Take `CN1CCN(Cc2ccc(NC(=O)c3cncc(C#Cc4nc(N)nc5[nH]ncc45)c3)cc2C(F)(F)F)CC1`: the growth is 79.2% (inactive).

Consider `Clc1ccc(-c2nnc(COc3ccc(C4=NNC(c5ccco5)C4)cc3)o2)cc1` (stereo not drawn), for which the growth was 91.7% (inactive).

Consider `CC(=O)c1ccc(Cc2ccc(C(C)=O)s2)s1`, for which the growth is 104% (inactive).

For `CCOC(=O)c1cnc2ccc(Cl)cc2c1NCCCN(C)C`, the growth was -3.24% (active).

`CCN1C(=O)N(CC)C2C1NN=c1s/c(=C3\C(=O)N(CC(C)(C)C)c4ccccc43)c(=O)n12` (stereo not drawn): the growth was 12.3% (inactive).

On to `CC(=O)c1ccc2oc(=O)n(Cc3ccc(C#N)cc3)c(=O)c2c1`, for which the growth was 114% (inactive).

In the case of `O=C1/C(=C/c2cccc(O)c2)COc2ccc(O)cc21`, the growth is 115% (inactive).

Consider `O=C(Nc1nc2c(s1)CCc1c-2c(Br)n(Cc2ccccc2)c1Br)c1ccccc1`, for which the growth was 36.6% (inactive).

With `Nc1n[nH]c2ccc([C@@H]3Nc4ccc5[nH]ncc5c4[C@H]4[C@H]5CCC(C5)[C@H]43)cc12`, the growth is 25.6% (inactive).

As for `CN(C)c1ccc(/C=C/c2ccnc3c(O)cccc23)cc1`, the growth was 36.1% (inactive).

Turning to `CCOC(=O)c1cc2c(n1Cc1cccc(OC)c1)-c1oncc1CCC2`, the growth was 21.4% (inactive).

`Cn1nc(C(C)(C)C)cc1NC(=O)Cc1ccc(/C=C2\C(=O)Nc3ccccc32)cc1`: the growth is 70.9% (inactive).

Regarding `Cc1c(C(=O)OCCO)cc(-c2ccc(Cl)cc2)n1-c1ccc(Cl)cc1Cl`, the growth is 62.8% (inactive).

`CCC1=C[C@]2(C3CC(=O)N(c4ccccc4)C3=O)CC(C(C)(C)C)C[C@@H]2[C@@H]2C(=O)N(c3ccccc3)C(=O)[C@H]12` (stereo partly drawn): the growth is 87.3% (inactive).

With `Nc1ccc(-c2nn3c(CCC(=O)c4nc5ncccc5[nH]4)nnc3s2)c(O)c1`, the growth was 84.9% (inactive).

On to `CCCCCCc1cc2cc(-c3nc4ccccc4[nH]3)c(=Nc3ccccc3C)oc2cc1O`, for which the growth is 28.5% (inactive).

With `COc1ccc(OC)c(N(CCN2C(=O)c3ccccc3C2=O)C(=O)CCl)c1`, the growth is 58.7% (inactive).

For `COc1ccc(C)c2sc(N(Cc3cccnc3)C(=O)c3ccc(C#N)cc3)nc12`, the growth was -31% (active).

With `O=C(/C=C/c1ccccn1)c1ccc(OCc2nnc(-c3ccc(Cl)cc3)o2)cc1`, the growth was -71.7% (active).

In the case of `COc1ccc(C2C3=C(COC3=O)N(CCO)c3cc4c(cc32)CCC4)cc1` (stereo not drawn), the growth is 30.5% (inactive).

Take `CN(C)/C=C1\SC(=Nc2ccc(Cl)cc2)NC1=O`: the growth is 100% (inactive).

On to `c1ccc(CNc2nc(Nc3ccccc3)nc3ccccc23)cc1`, for which the growth was 2.83% (active).

On to `COc1ccc2c(c1)C=C1CSCC3=Cc4cc(OC)ccc4OC13O2`, for which the growth is 5% (active).

With `COc1ccc(C(O)(CCC(C)C)C(CN2CCOCC2)c2ccc(Cl)cc2)cc1` (stereo not drawn), the growth was 88.3% (inactive).

Consider `COC(=O)[C@H]1CCCN1C(=O)[C@H]1CCCN1C(=O)[C@H](Cc1c[nH]c2ccccc12)NC(=S)Nc1cc(C(F)(F)F)cc(C(F)(F)F)c1`, for which the growth is 64.8% (inactive).

`CCn1c(Cc2ccccc2Nc2c(Cl)cccc2Cl)nnc1SCC(=O)NN1C(=O)/C(=C/c2cccc(OC)c2OC)SC1=S`: the growth was 112% (inactive).

Consider `CCCC(c1nnnn1C1CCCCC1)N1CCN(C(=O)c2ccco2)CC1` (stereo not drawn), for which the growth was 65.1% (inactive).

For the compound `C1=CC2(C=C1)OC21CCC2(C=CC3(C2)OC3C2CCCCC2)CC1` (stereo not drawn), the growth is 119% (inactive).

For `O=C(NC1CCN(Cc2ccccc2)CC1)c1cc(C(=O)NC2CCN(Cc3ccccc3)CC2)cc(C(=O)NC2CCN(Cc3ccccc3)CC2)c1`, the growth was 60.1% (inactive).

Regarding `COc1cc(-c2c3c(c(Br)n2Cc2ccccc2)-c2nc(N)sc2CC3)cc(OC)c1OC`, the growth was 90.5% (inactive).

On to `NC(CCc1nc2ccccc2c(=O)[nH]1)C(=O)O` (stereo not drawn), for which the growth is 115% (inactive).

Regarding `Nc1no[n+]([O-])c1-c1nnc2c(n1)-c1ccccc1C2=O`, the growth is 91.2% (inactive).

For the compound `CCOc1ccc(-c2nonc2NC(=O)c2cccc(C)c2)cc1OCC`, the growth was 65.3% (inactive).

Turning to `Cc1ccc(OCCCCCCNCCO)c(C)c1`, the growth was -2.46% (active).
